{"source": "PubChem BioAssay AID2546", "about": "(National Center for Advancing Translational Sciences (NCATS), 2010)", "note": "The whole screen tested about 310,000 compounds, of which about 11,000 (3.5%) were called active. Where a call stands in place of a potency, no number is given. Roughly 8% stayed inconclusive and do not appear here. Many of the other results were omitted from the sample, so actives are more common in it than they were. Values without a mark were called inactive. The call rests on the fitted dose curve; in most records, active means well fitted inhibition curve with a large enough effect; inconclusive means small, poorly fitted or top-dose-only effect, or effect the other way; inactive means flat fitted curve, though single readings scatter. Potency means the concentration at half of the fitted maximal effect.", "data": [{"experiment": "VP16 counterscreen qHTS for inhibitors of ROR gamma transcriptional activity;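 further: Gal4-VP16 expression switched on by copper sulfate through the metallothionein promoter; nearly all actives have a fitted effect of over 50% in size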", "conditions": "Drosophila S2 Gal4-VP16 UAS-luciferase, luminescence, 20 h; series mostly up to 53.6 µM", "values": [{"smiles": "Cc1ccc(NS(=O)(=O)c2ccc3c(c2)oc(=O)n3C)c(C)c1", "Potency": "inactive"}, {"smiles": "CC(C)c1ccc(NC(=O)C2CCCN(S(=O)(=O)c3cccnc3)C2)cc1", "note": "(centres undefined)", "Potency": "inactive"}, {"smiles": "O=c1c(-c2cccc(Cl)c2)c[nH]n1-c1ccccc1", "Potency": "inactive"}, {"smiles": "COc1ccc(-c2nc(CS(=O)(=O)CC(=O)NCc3cccc(Br)c3)c(C)o2)cc1", "Potency": "inactive"}, {"smiles": "O=[N+]([O-])c1c(NCCO)cc(Sc2nc3ccccc3s2)c2nonc12", "Potency": "5.01 µM (active)"}, {"smiles": "CN(C)S(=O)(=O)c1ccc(Oc2ccc(S(=O)(=O)N(C)C)cc2)cc1", "Potency": "3.16 µM (active)"}, {"smiles": "Cc1n[nH]c(=O)n1-c1ccc(C(C)C)cc1", "Potency": "inactive"}, {"smiles": "O=C(N/N=C/c1ccc(OC(=O)c2ccccc2Cl)cc1)c1ccc(O)cc1", "Potency": "inactive"}, {"smiles": "CC1=CC(C)(C)Nc2ccc(OC(=O)C(Cc3ccccc3)N3C(=O)C4CCCCC4C3=O)cc21", "note": "(centres undefined)", "Potency": "inactive"}, {"smiles": "CC(C)c1ccc(S(=O)(=O)N2CCN(C(=O)c3ccc(N4CCCC4)c([N+](=O)[O-])c3)CC2)cc1", "Potency": "inactive"}, {"smiles": "O=C(Nc1ccc(NC(=O)c2ccccc2F)cc1)c1ccccc1F", "Potency": "inactive"}, {"smiles": "CCOC(=O)C(C)n1cnc2c(nnn2-c2cccc(OC)c2)c1=O", "note": "(centres undefined)", "Potency": "inactive"}, {"smiles": "CN(C)/C=C1/C(=O)Nc2ccccc21", "Potency": "inactive"}, {"smiles": "CCN1C(=NCC(C)C)N[C@@H](CCc2ccccc2)[C@H](C(=O)NCC(C)C)[C@H]1C", "Potency": "inactive"}, {"smiles": "CCc1ccc(NC2Nc3cc(C)nn3S2)cc1", "note": "(centres undefined)", "Potency": "5.01 µM (active)"}, {"smiles": "Cc1cc(-c2n[nH]c(=S)n2/N=C/C(Br)=C/c2ccccc2)n[nH]1", "Potency": "11.2 µM (active)"}, {"smiles": "O=C(Nc1ccccc1)/C(=C/c1ccc([N+](=O)[O-])cc1)NC(=O)c1ccccc1", "Potency": "inactive"}, {"smiles": "O=S(=O)(ON(c1ccccc1)S(=O)(=O)c1ccccc1)c1ccccc1", "Potency": "inactive"}, {"smiles": "COc1ccc(C2/C=C\\CN(Cc3ccco3)C(C)C(=O)N2Cc2ccc(F)cc2)cc1", "note": "(centres undefined)", "Potency": "inactive"}, {"smiles": "CCOc1ccc(CCNC(=O)CCc2nnc3ccc(N4CCCC4)nn23)cc1OCC", "Potency": "inactive"}, {"smiles": "C/C(=N\\NC(=O)c1ccc2ccccc2c1)c1cccnc1", "Potency": "inactive"}, {"smiles": "CN(C)c1ccc(-c2nnc(-c3cccnc3)o2)cc1", "Potency": "inactive"}, {"smiles": "O=C(COC(=O)CCCSc1nc2ccccc2[nH]1)Nc1ccc(Oc2ccccc2)cc1", "Potency": "inactive"}, {"smiles": "CCOc1ccccc1N1C(=O)CC(Sc2nccc(C)n2)C1=O", "note": "(centres undefined)", "Potency": "17.8 µM (active)"}, {"smiles": "O=C(CC1Nc2ccccc2NC1=O)Nc1ccccc1NC(=O)CC1Nc2ccccc2NC1=O", "note": "(centres undefined)", "Potency": "inactive"}, {"smiles": "COc1cccc(NC(=O)N2C3CCCC2CC(NC(C)=O)C3)c1", "note": "(centres undefined)", "Potency": "inactive"}, {"smiles": "C=CCn1c(=S)sc2c(=O)[nH]c(C)nc21", "Potency": "inactive"}, {"smiles": "CC(NC(=O)C(=O)NN=C1CCC(C(C)(C)C)CC1)c1ccccc1", "note": "(centres undefined)", "Potency": "inactive"}, {"smiles": "C/[N+]([O-])=C\\c1ccc([N+](=O)[O-])o1", "Potency": "inactive"}, {"smiles": "COc1ccc(-c2cn3ccc(C)cc3n2)cc1", "Potency": "5.01 µM (active)"}, {"smiles": "CC(=O)c1ccc2c(c1)OCCOCCOc1ccc(C(C)=O)cc1OCCOCCO2", "Potency": "inactive"}, {"smiles": "O=C(NCc1ccccc1)c1onc(CSc2nc3ccccc3[nH]2)c1C(=O)NCc1ccccc1", "Potency": "inactive"}, {"smiles": "O=C(/C=C/Sc1ncn[nH]1)c1ccc(Cl)cc1", "Potency": "4.47 µM (active)"}, {"smiles": "O=S1(=O)CCO[C@H]2Cc3ccccc3[C@H]2N1Cc1ccccc1", "Potency": "inactive"}, {"smiles": "O=C(Nc1nc(-c2ccc(-c3ccccc3)cc2)cs1)c1cnccn1", "Potency": "2 µM (active)"}, {"smiles": "CC(C)(C)NC(=O)C(=O)NN=C1CCCCCCC1", "Potency": "inactive"}, {"smiles": "CCCn1c(C(C)Nc2nc(-c3ccc(C)cc3)cs2)nc2cc(Cl)c(N3CCCCC3)cc21", "note": "(centres undefined)", "Potency": "inactive"}, {"smiles": "CCC(=O)Nc1nc2ccccc2n1Cc1ccccc1C", "Potency": "inactive"}, {"smiles": "CCc1ccc(NC(=O)CS(=O)CC(=O)NCCCc2ccccc2)cc1", "note": "(centres undefined)", "Potency": "inactive"}, {"smiles": "CN(CC1CCCO1)S(=O)(=O)c1ccc(C(=O)Nc2ccc(F)cc2)cc1", "note": "(centres undefined)", "Potency": "inactive"}, {"smiles": "O=S(=O)(Nc1ccccc1Cl)c1cccc2nsnc12", "Potency": "inactive"}, {"smiles": "COc1ccc(C2CC(=O)Nc3cc(C)c(C)cc32)c(OC)c1OC", "note": "(centres undefined)", "Potency": "inactive"}, {"smiles": "COc1cc(/C=N/NC(=O)c2ccc(N3CCCC3=O)cc2)ccc1O", "Potency": "inactive"}, {"smiles": "CN1CCN(C(=O)CCc2nc(-c3ccc(Cl)cc3)no2)CC1", "Potency": "inactive"}, {"smiles": "COc1ccccc1NC(=O)CSc1nc2sc3c(c2c(=O)n1-c1ccccc1)CCN(C)C3", "Potency": "inactive"}, {"smiles": "Cc1ccc(CS(=O)(=O)c2ncc(Cl)c(C(=O)Nc3nnc(C)s3)n2)cc1", "Potency": "6.31 µM (active)"}, {"smiles": "Cc1cc(Oc2ccc(Cl)cc2)nc(SCC(=O)c2ccccc2)n1", "Potency": "inactive"}, {"smiles": "O=C(O)CCn1c(O)c(C=C2N=c3ccccc3=N2)sc1=S", "Potency": "3.55 µM (active)"}, {"smiles": "CC(C)(C)C(=O)NC1CC2CCCC(C1)N2C(=O)Nc1ccccc1F", "note": "(centres undefined)", "Potency": "inactive"}, {"smiles": "COc1ccccc1C(=O)N/C(=C/c1ccco1)C(=O)Nc1ccc(C(=O)O)cc1", "Potency": "inactive"}, {"smiles": "COc1ccc(NC(=O)CN2C(=O)COc3ccc(S(=O)(=O)N4CCOCC4)cc32)c(OC)c1", "Potency": "inactive"}, {"smiles": "Nc1nc(CC(=O)CSc2ccc(Cl)cc2)nc(Nc2ccc(F)cc2)n1", "Potency": "12.6 µM (active)"}, {"smiles": "Cc1ccc(-n2nc3cc(Cl)c(NC(=O)c4ccco4)cc3n2)cc1", "Potency": "inactive"}, {"smiles": "Nc1nonc1-n1nnc(C(=O)N/N=C/C2CCCCC2)c1-c1ccccc1", "Potency": "inactive"}, {"smiles": "O=S(=O)(c1ccc(Br)cc1)c1nc(-c2ccccc2)oc1N1CCOCC1", "Potency": "inactive"}, {"smiles": "CCOc1cccc(/C=N/NC(=S)NCCN2CCOCC2)c1O", "Potency": "2.24 µM (active)"}, {"smiles": "COc1ccc(OC)c(NC(=O)CN(C)CCOc2ccc(Br)cc2)c1", "Potency": "inactive"}, {"smiles": "NC(=O)c1c(NC(=O)c2ccccc2)sc2c1CCCC2", "Potency": "inactive"}, {"smiles": "COc1ccc(-c2cc(=O)oc3cc(OCC(=O)N(C)C4CCS(=O)(=O)C4)ccc23)cc1", "note": "(centres undefined)", "Potency": "inactive"}, {"smiles": "COc1ccc(S(=O)(=O)Nc2ccc(O)c(Sc3nc4ccccc4s3)c2)cc1", "Potency": "inactive"}, {"smiles": "CN(Cc1ccccc1Cl)C(=O)C1CCC(=O)N(CCc2cccc(F)c2)C1", "note": "(centres undefined)", "Potency": "inactive"}, {"smiles": "COc1cc(/C=N/N2CCN(c3ccccc3)CC2)ccc1OC(C)=O", "Potency": "inactive"}, {"smiles": "CCOC(=O)C1(CCOC)CCN(Cc2cc3ccccc3s2)CC1", "Potency": "inactive"}, {"smiles": "CC(=O)NCC(O)c1ccc([N+](=O)[O-])cc1", "note": "(centres undefined)", "Potency": "inactive"}, {"smiles": "CCC1(CC)NC(=O)N(Cc2nc3ccccc3s2)C1=O", "Potency": "3.55 µM (active)"}, {"smiles": "O=C(CSc1cccc2cccnc12)N/N=C/c1cccnc1", "Potency": "20 µM (active)"}, {"smiles": "CCCCN(C)CCCNC(=O)c1cc(-c2cccs2)nc2ccccc12", "Potency": "inactive"}, {"smiles": "Cc1cc(S(=O)(=O)NCc2ccccn2)c(Cl)cc1Cl", "Potency": "5.62 µM (active)"}, {"smiles": "Nc1nonc1-n1nnc(C(=O)N/N=C/c2c[nH]c3ccccc23)c1-c1ccccc1", "Potency": "inactive"}, {"smiles": "CCOC(=O)N1CCN(C(=O)C2CCN(c3ncnc4c3sc3cccc(F)c34)CC2)CC1", "Potency": "inactive"}, {"smiles": "CCOC(=O)C1=C(O)CSC1=Nc1cccc(Cl)c1", "Potency": "inactive"}, {"smiles": "CC(Oc1ccc(Cl)cc1Cl)C(=O)/C=C/N(C)C", "note": "(centres undefined)", "Potency": "inactive"}, {"smiles": "O=C(CNc1cccc(S(=O)(=O)N2CCCCC2)c1)Nc1ccccc1F", "Potency": "inactive"}, {"smiles": "CCCCNc1nc2c(c(=O)n(C)c(=O)n2C)n1Cc1cccc(OC)c1", "Potency": "4.47 µM (active)"}, {"smiles": "CN(C)S(=O)(=O)c1ccc(C(=O)NCCN=C2NS(=O)(=O)c3ccccc32)cc1", "Potency": "inactive"}, {"smiles": "CN1CCN(S(=O)(=O)c2ccc(NC(=S)NC(=O)C3CC3)cc2)CC1", "Potency": "inactive"}, {"smiles": "Cc1ccc(C(=O)NCCNC(=O)c2cnccn2)cc1", "Potency": "inactive"}, {"smiles": "Cc1c2c(nc3ccccc13)-c1cccc(=O)n1C2", "Potency": "8.91 µM (active)"}, {"smiles": "CCOC(=O)C1(Cc2ccccc2C)CCCN(C(=O)CCc2c(C)noc2C)C1", "note": "(centres undefined)", "Potency": "inactive"}, {"smiles": "CCOC(OCC)c1ccc(/C=C\\c2nccc(N)n2)cc1", "Potency": "inactive"}, {"smiles": "Cc1cnc(CNc2nc(-c3cccnc3)nc3ccccc23)cn1", "Potency": "inactive"}, {"smiles": "CCSc1nnc(-c2cc3c(s2)-c2ccccc2CC3)o1", "Potency": "2.51 µM (active)"}, {"smiles": "CN(Cc1nc2ccccc2c(=O)[nH]1)Cc1cc(=O)oc2ccc3ccccc3c12", "Potency": "inactive"}, {"smiles": "O=C(N/N=C/c1ccc(O)c2ccccc12)c1cccnc1", "Potency": "inactive"}, {"smiles": "Oc1cccc(/C=N/Nc2ccc(Cl)nn2)c1O", "Potency": "2.82 µM (active)"}, {"smiles": "N#Cc1ccc(C(=O)Nc2cccc3cccnc23)c(F)c1", "Potency": "inactive"}, {"smiles": "COc1ccc(N)c(OC)c1", "Potency": "inactive"}, {"smiles": "CCOC(CNC(=O)C1CCN(S(=O)(=O)c2ccc3nc4c(c(C(=O)O)c3c2)CC(C)CC4)CC1)OCC", "note": "(centres undefined)", "Potency": "inactive"}, {"smiles": "O=C(NC(=S)N1CCN(Cc2ccccc2)CC1)c1ccccc1", "Potency": "3.55 µM (active)"}, {"smiles": "CC(=O)Cc1nsc(NC(=O)c2ccc(COc3ccc(C)cc3)o2)n1", "Potency": "inactive"}, {"smiles": "O=C(NCCc1ccccc1)C1CC1", "Potency": "inactive"}, {"smiles": "COc1cccc(N2CC(C(=O)Nc3c(C)cccc3C)CC2=O)c1", "note": "(centres undefined)", "Potency": "inactive"}, {"smiles": "O=c1oc2ccccc2cc1-c1cn(-c2ccccc2)c(=S)[nH]1", "Potency": "1.78 µM (active)"}, {"smiles": "CSc1nc2ccccc2c(=O)n1Cc1ccc(F)cc1", "activity, negative = inhibition": "7.17% [at 10 µM]"}, {"smiles": "Cc1ccc(OCC(=O)NC(C)c2ccccc2)cc1C", "note": "(centres undefined)", "Potency": "inactive"}, {"smiles": "CCOC(=O)c1c(S(=O)(=O)NCC(=O)Nc2ccc(C)cc2)c(C)n(C)c1C", "Potency": "inactive"}, {"smiles": "CC/C(=N\\NC(=S)NC(C)C)c1ccc(OC(F)F)cc1", "Potency": "inactive"}, {"smiles": "O=C(CCN1CCN(c2ccccc2)CC1)NNC(=S)Nc1ccccc1", "Potency": "inactive"}, {"smiles": "COc1ccccc1OCC(=O)Nc1c2c(nn1-c1ccc(F)cc1)CS(=O)(=O)C2", "Potency": "inactive"}, {"smiles": "CCn1cc(S(=O)(=O)c2cccc(C)c2)c(=O)c2cc(F)c(N3CCN(C)CC3)cc21", "Potency": "inactive"}, {"smiles": "COc1cccc(NC(=S)NCCCN2CCOCC2)c1", "Potency": "inactive"}, {"smiles": "COc1ccc(CNC(=O)C(C)NCc2ccccc2Cl)cc1", "note": "(centres undefined)", "Potency": "inactive"}, {"smiles": "COc1ccccc1C(=O)OCC(=O)NCCNC(=O)COC(=O)c1ccccc1OC", "Potency": "inactive"}, {"smiles": "CN(CCO)c1ccc(/C=N/Nc2nncc3ccccc23)cc1", "Potency": "11.2 µM (active)"}]}]}
